The values below come from PubChem BioAssay (NCATS).

Common to all, as to test: qHTS profiling for inhibitors of Plasmodium falciparum proliferation (AID 504749); note: nearly all actives have a fitted effect of over 60% in size
What all share (details): P. falciparum in erythrocytes, SYBR Green DNA, 72 h; series mostly up to 12.8 µM
A general note: In qHTS, concentration-response curves come from the screen itself.

One assay deals with AA1029. In outline:
(§1)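 P. falciparum-infected erythrocytes (0.3% parasitemia, 2.5% hematocrit) incubated with compound 72 h at 37 C, 5% CO2. Parasite DNA detected by SYBR Green after lysis, overnight at room temperature; normalised to 0.29 uM artemisinin and DMSO.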

For another assay, the system named is C2A. In outline:
as §1

In another assay the test system is CP211. In outline:
as §1

The next assay concerns CP217. In outline: as §1
Another assay has as its system CP237. In outline:
as §1

Another assay deals with CP252. In outline:
as §1

For a further assay, the system named is CP269. In outline: as §1
The test system of a further assay is CP286. In outline:
as §1

In the next assay the test system is CP291. In outline:
as §1

The test system of a further assay is CP305. In outline:
as §1

A further assay concerns CP315. In outline: as §1
In another assay the test system is CP335. In outline:
as §1

The test system of another assay is DFO2036. In outline: as §1
The next assay deals with DIV30. In outline: as §1
For another assay, the system named is ECU. In outline:
as §1

The subject of a further assay is HB3. In outline:
as §1

The next assay relates to P93_24. In outline: as §1
The subject of another assay is P94_40. In outline: as §1
A further assay has as its system PC26. In outline:
as §1

The next assay deals with TAB165. In outline: as §1

Results filed as inconclusive are left out. Calls of active or inactive are those of the source. Calls come from the whole dose curve; as a rule, active = well fitted inhibition curve with a large enough effect; inconclusive = small, poorly fitted or top-dose-only effect; inactive = flat fitted curve, though single readings scatter.
Potency is the fitted concentration of half-maximal effect.

For the compound `NS(=O)(=O)c1cc([C@@]2(O)NC(=O)c3ccccc32)ccc1Cl`, the Potency entry in the assay with AA1029, in the assay on C2A, in the assay on CP211, in the assay with CP217, with CP237 and in the assay on CP252 was “inactive” throughout. Further, the Potency result in the assay with CP269, in the assay with CP286, in the assay on CP291, with CP305, in the assay with CP315 and with CP335 was “inactive” throughout. In addition, the Potency result in the assay on DFO2036, in the assay with DIV30, with ECU, in the assay with HB3, in the assay with P93_24 and in the assay on P94_40 was “inactive” in each case. Moreover, the Potency entry in the assay with PC26 and in the assay on TAB165 was “inactive” throughout.
With `CC(=O)Nc1c(I)c(C(=O)N[C@H]2[C@@H](O)[C@H](O)[C@H](CO)O[C@@H]2O)c(I)c(N(C)C(C)=O)c1I`, the Potency result in the assay on AA1029, in the assay with C2A, in the assay with CP211, in the assay on CP217, with CP237 and in the assay with CP252 was “inactive” throughout. The Potency entry in the assay with CP269, in the assay on CP286, in the assay with CP291, with CP305, in the assay on CP315 and with CP335 was “inactive” in each case. Also, the Potency entry in the assay on DFO2036, in the assay with DIV30, in the assay with ECU, in the assay on HB3, in the assay on P93_24 and in the assay on P94_40 was “inactive” each time. Moreover, the Potency result in the assay with PC26 and in the assay on TAB165 was “inactive” each time.
With `CCN1C(=O)N[C@@H](c2ccccc2)C1=O`, the Potency entry in the assay on AA1029, with C2A, with CP211, in the assay with CP217, with CP237 and with CP252 was “inactive” each time. Also, the Potency result in the assay on CP269, in the assay with CP286, in the assay with CP291, in the assay with CP305, with CP315 and with CP335 was “inactive” each time. In addition, the Potency entry in the assay with DFO2036, in the assay with DIV30, with ECU, in the assay with HB3, in the assay on P93_24 and with P94_40 was “inactive” in each case. The Potency entry in the assay with PC26 and in the assay with TAB165 was “inactive” each time.
Regarding `COCCc1ccc(OC[C@H](O)CNC(C)C)cc1`, the Potency result in the assay with AA1029, in the assay on C2A, in the assay with CP211, in the assay on CP217, in the assay with CP237 and in the assay on CP252 was “inactive” each time. The Potency result in the assay with CP269, with CP286, with CP291, in the assay on CP305, in the assay with CP315 and in the assay on CP335 was “inactive” each time. In addition, the Potency result with DFO2036, in the assay with DIV30, with ECU, in the assay on HB3, in the assay on P93_24 and with P94_40 was “inactive” each time. The Potency entry with PC26 and in the assay on TAB165 was “inactive” each time.
As to `COc1ccccc1OC[C@H](O)COC(N)=O`, the Potency entry in the assay with AA1029, with C2A, in the assay on CP211, in the assay with CP217, in the assay on CP237 and in the assay with CP252 was “inactive” throughout. Further, the Potency result in the assay with CP269, in the assay with CP286, with CP291, in the assay on CP305, in the assay with CP315 and in the assay with CP335 was “inactive” throughout. The Potency entry in the assay with DFO2036, with DIV30, in the assay with ECU, with HB3, with P93_24 and with P94_40 was “inactive” in each case. The Potency entry with PC26 and in the assay on TAB165 was “inactive” each time.
Turning to `CCC[C@H]1C(=O)N2C(N(C)C)=Nc3ccc(C)cc3N2C1=O`, the Potency entry in the assay on AA1029, with C2A, with CP211, with CP217, in the assay with CP237 and in the assay on CP252 was “inactive” throughout. Also, the Potency entry with CP269, with CP286, in the assay on CP291, in the assay on CP305, in the assay with CP315 and in the assay on CP335 was “inactive” each time. Further, the Potency result with DFO2036, with DIV30, in the assay on ECU, in the assay with HB3, in the assay on P93_24 and with P94_40 was “inactive” each time. The Potency result with PC26 and in the assay on TAB165 was “inactive” throughout.
For `O=C(O)/C=C\c1ccc(Cn2ccnc2)cc1`, the Potency entry in the assay with AA1029, in the assay with C2A, in the assay with CP211, in the assay on CP217, in the assay on CP237 and with CP252 was “inactive” each time. Moreover, the Potency result in the assay on CP286, with CP291, in the assay with CP305, in the assay on CP315, in the assay with CP335 and in the assay with DFO2036 was “inactive” throughout. For the same compound, the Potency entry in the assay on DIV30, in the assay with ECU, with HB3, with P93_24, with P94_40 and with PC26 was “inactive” each time. The Potency result in the assay with TAB165 is “inactive”.
On to `CC1(C)S[C@@H]2[C@H](NC(=O)[C@H](C(=O)O)c3ccsc3)C(=O)N2[C@H]1C(=O)O`, for which the Potency result in the assay on AA1029, with C2A, with CP211, with CP217, in the assay on CP237 and with CP252 was “inactive” in each case. Further, the Potency result in the assay with CP269, in the assay on CP286, in the assay with CP291, in the assay with CP305, in the assay with CP315 and with CP335 was “inactive” each time. The Potency result in the assay on DFO2036, in the assay on DIV30, in the assay on ECU, in the assay with HB3, in the assay on P93_24 and with P94_40 was “inactive” throughout. Further, the Potency result with PC26 and with TAB165 was “inactive” throughout.
`COc1ccc(C[C@@H]2c3cc(OC)c(OC)cc3CC[N@+]2(C)CCC(=O)OCCCCCOC(=O)CC[N@@+]2(C)CCc3cc(OC)c(OC)cc3[C@H]2Cc2ccc(OC)c(OC)c2)cc1OC`: the Potency entry in the assay with AA1029, with C2A, with CP211, with CP217, in the assay with CP237 and with CP252 was “inactive” each time. The Potency entry in the assay on CP269, in the assay with CP286, in the assay with CP291, with CP305, in the assay on CP315 and in the assay on CP335 was “inactive” in each case. Moreover, the Potency result in the assay on DFO2036, in the assay with DIV30, in the assay with ECU, in the assay with HB3, in the assay on P93_24 and in the assay with P94_40 was “inactive” in each case. Besides, the Potency entry with PC26 and with TAB165 was “inactive” in each case.
Consider `CCCN[C@@H](C)C(=O)Nc1c(C)csc1C(=O)OC`, for which the Potency entry with AA1029, with C2A, in the assay with CP211, in the assay on CP217, in the assay with CP237 and with CP252 was “inactive” each time. In addition, the Potency result with CP269, in the assay with CP286, in the assay on CP291, in the assay with CP305, in the assay on CP315 and in the assay on CP335 was “inactive” each time. Further, the Potency result with DFO2036, in the assay with DIV30, in the assay with ECU, in the assay with HB3, in the assay on P93_24 and with P94_40 was “inactive” in each case. The Potency result in the assay with PC26 and in the assay on TAB165 was “inactive” in each case.
As for `CCN(CC)CCC[C@H](C)Nc1ccnc2cc(Cl)ccc12`, the Potency with AA1029 is 8.91 µM (active); in the assay with C2A, 3.55 µM (active); in the assay with CP211 it was 6.75 µM (active); in the assay on CP237 it was 4.47 µM (active); with CP269, 9.53 µM (active); with CP286, 3.16 µM (active). The Potency in the assay with CP291 was 3.38 µM (active); with CP305 it was 2.69 µM (active); in the assay on CP335, 12 µM (active); in the assay on DFO2036 it was 3.98 µM (active); with DIV30 it was 6.75 µM (active); in the assay on ECU, 2.24 µM (active). Also, the Potency is 0.316 µM (active) in the assay on HB3; 2.82 µM (active) in the assay with P93_24; 5.01 µM (active) in the assay on P94_40; 4.78 µM (active) with PC26; 5.62 µM (active) in the assay with TAB165.
As to `C[N+]1(C)CCC[C@@H](OC(=O)C(O)(c2ccccc2)c2ccccc2)C1`, the Potency result with AA1029, in the assay on C2A, in the assay on CP211, in the assay on CP217, with CP237 and in the assay on CP252 was “inactive” in each case. For the same compound, the Potency entry in the assay with CP269, in the assay with CP286, in the assay on CP291, in the assay with CP305, in the assay on CP335 and in the assay with DFO2036 was “inactive” in each case. Besides, the Potency result in the assay on DIV30, in the assay on ECU, in the assay on HB3, in the assay on P93_24, in the assay with P94_40 and in the assay on PC26 was “inactive” throughout. Also, the Potency result in the assay with TAB165 is “inactive”.
